The values that follow come from publication PMC5913336, “True equilibrium measurement of transcription factor-DNA binding affinities using automated polarization microscopy”.

Holding throughout (assay): FP; 33 mM phosphate pH 7.0, 90 mM NaCl, 0.01% Tween 20, 0.1 mM DTT, 0.5% agarose; room temperature
One assay addresses T1, Slp1-FL (Drosophila melanogaster, UniProt P32030).
T1 sequence: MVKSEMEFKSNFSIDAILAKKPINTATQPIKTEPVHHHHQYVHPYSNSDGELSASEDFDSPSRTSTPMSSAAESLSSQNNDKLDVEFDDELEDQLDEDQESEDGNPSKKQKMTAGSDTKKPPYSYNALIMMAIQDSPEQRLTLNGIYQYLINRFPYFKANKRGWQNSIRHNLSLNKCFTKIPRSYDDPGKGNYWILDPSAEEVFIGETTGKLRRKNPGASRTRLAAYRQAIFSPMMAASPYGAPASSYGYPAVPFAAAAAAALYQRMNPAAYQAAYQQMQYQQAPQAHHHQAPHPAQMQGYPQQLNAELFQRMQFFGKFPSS
To be noted: tags: N-GST (pGEX-6P-1, kept); dsDNA, one strand shown.

In another assay the target is Ttk-PF (Drosophila melanogaster, UniProt P17789 499-564). As to conditions: dsDNA, one strand shown.
Another assay has as its target Cic (Drosophila melanogaster, UniProt Q9U1H0 483-565). As to conditions: tags: N-GST (pGEX-6P-1, kept); dsDNA, one strand shown.

A word on the Kd: it is the constant that tells how readily two partners part at equilibrium.

Take ACGTGTTTACGCTTA: the binding signal with Slp1-FL was 1.83 Kd / Kd of best base at the position.
The same measure, in the same setting: with ACGTGTTTATACTTA the figure was 2.63 Kd / Kd of best base at the position; with AGGTGTTTACACTTA, 1.71 Kd / Kd of best base at the position; with ACGTGTTTTCACTTA, 13 Kd / Kd of best base at the position.
Turning to ACGTGTTTACACTTG, the binding signal with Slp1-FL is 1.73 Kd / Kd of best base at the position.
Still for that read-out and setting: to ACGTGTTTACTCTTA belongs 2.44 Kd / Kd of best base at the position.
On the same count and under the same terms, with ACGTGTGTACACTTA the figure was 7.74 Kd / Kd of best base at the position.
On the same count and under the same terms, to ACGTGCTTACACTTA belongs 16.8 Kd / Kd of best base at the position; to ACGTGTTGACACTTA, 5.44 Kd / Kd of best base at the position; to ACGTGTTTAGACTTA, 19.7 Kd / Kd of best base at the position.
Consider ACCTGTTTACACTTA, for which the binding signal with Slp1-FL is 3.03 Kd / Kd of best base at the position.
ACGTGTTTACACTTC: the binding signal in the assay with Slp1-FL is 1.33 Kd / Kd of best base at the position.
Still for that read-out and setting: with AAGTGTTTACACTTA the figure was 8.32 Kd / Kd of best base at the position.
Same read-out and setting: with ACATGTTTACACTTA the figure was 1.13 Kd / Kd of best base at the position.
Still for that read-out and setting: with ACGTGTTTACAATTA the figure was 2.79 Kd / Kd of best base at the position; with ACGTATTTACACTTA, 3.26 Kd / Kd of best base at the position.
For ACGTGTTAACACTTA, the binding signal with Slp1-FL is 14 Kd / Kd of best base at the position.
On the same count and under the same terms, to GCGTGTTTACACTTA belongs 1.21 Kd / Kd of best base at the position; to ACGTGTTTACCCTTA, 2.19 Kd / Kd of best base at the position.
Still for that read-out and setting: to ACGTGTTTACATTTA belongs 1.28 Kd / Kd of best base at the position.
On the same count and under the same terms, to ACGTGTTTACACATA belongs 9.38 Kd / Kd of best base at the position.
Turning to ACGCGTTTACACTTA, in the assay with Slp1-FL, the binding signal is 14.2 Kd / Kd of best base at the position.
Consider ACGTTTTTACACTTA, for which, in the assay with Slp1-FL, the binding signal is 21.2 Kd / Kd of best base at the position.
As to ACGTGTTTACACTTA, the dissociation constant (Kd) with Slp1-FL is roughly 17 nM.
ACGTGTTTACACTAA: the binding signal in the assay with Slp1-FL is 10.7 Kd / Kd of best base at the position.
As for CCGCCAGGATAAC, the binding signal with Ttk-PF was 3.01 Kd / Kd of best base at the position.
With CGCTGAATGGGGT, in the assay with Cic, the binding signal is 3.22 Kd / Kd of best base at the position.
Still for that read-out and setting: with CGTTGAGTGGGGT the figure was 7.68 Kd / Kd of best base at the position; with GGTTGAATGGGGT, 1.41 Kd / Kd of best base at the position.
Same read-out and setting: to CGTTGAATGGCGT belongs 2 Kd / Kd of best base at the position; to CGTGGAATGGGGT, 17.5 Kd / Kd of best base at the position.
For CGTTGAATTGGGT, the binding signal with Cic is 6.71 Kd / Kd of best base at the position.
The same measure, in the same setting: with CGTTCAATGGGGT the figure was 1.93 Kd / Kd of best base at the position; with CGTTTAATGGGGT, 4.43 Kd / Kd of best base at the position.
Same read-out and setting: with CCTTGAATGGGGT the figure was 1.89 Kd / Kd of best base at the position.
Turning to CGTTGAATGGGTT, in the assay with Cic, the binding signal is 1.85 Kd / Kd of best base at the position.
Consider CATTGAATGGGGT, for which, in the assay with Cic, the binding signal was 1.53 Kd / Kd of best base at the position.
On the same count and under the same terms, with CGTAGAATGGGGT the figure was 5.55 Kd / Kd of best base at the position; with CGTTGACTGGGGT, 3.64 Kd / Kd of best base at the position; with CGTTGAATGGAGT, 1.79 Kd / Kd of best base at the position.
As for CGTCGAATGGGGT, the binding signal in the assay with Cic was 12.4 Kd / Kd of best base at the position.
Still for that read-out and setting: to CGTTAAATGGGGT belongs 3.06 Kd / Kd of best base at the position; to CGTTGAATAGGGT, 6.64 Kd / Kd of best base at the position; to CGTTGAATGGTGT, 2.29 Kd / Kd of best base at the position.
For the sequence CGTTGAATGGGGT, the dissociation constant (Kd) with Cic is roughly 34.1 nM.
With CGTTGAATGCGGT, the binding signal with Cic is 7.69 Kd / Kd of best base at the position.
Still for that read-out and setting: with CGTTGAATGGGCT the figure was 1.86 Kd / Kd of best base at the position.
As for CGGTGAATGGGGT, the binding signal with Cic is 2.27 Kd / Kd of best base at the position.
Same read-out and setting: to CGTTGAAGGGGGT belongs 11.1 Kd / Kd of best base at the position; to CGTTGAATGAGGT, 2.2 Kd / Kd of best base at the position.
Same read-out and setting: with CGTTGAACGGGGT the figure was 10.1 Kd / Kd of best base at the position; with CGTTGCATGGGGT, 17.1 Kd / Kd of best base at the position.
The same measure, in the same setting: with AGTTGAATGGGGT the figure was 1.69 Kd / Kd of best base at the position; with CGATGAATGGGGT, 2.02 Kd / Kd of best base at the position; with CGTTGAATGGGGG, 2.15 Kd / Kd of best base at the position.
In the case of CGTTGAATCGGGT, the binding signal with Cic was 7.88 Kd / Kd of best base at the position.
On the same count and under the same terms, to CGTTGTATGGGGT belongs 5.33 Kd / Kd of best base at the position; to CGTTGAATGGGGC, 2.65 Kd / Kd of best base at the position.
The same measure, in the same setting: to CGTTGAAAGGGGT belongs 8.64 Kd / Kd of best base at the position; to CGTTGAATGGGAT, 1.93 Kd / Kd of best base at the position.
